The structures appear in SMILES notation. The source made the active and inactive calls. How the source made its calls: active means hit-call score of the fitted dose curve at least 0.9, where 1 is the maximum; inactive means score below 0.9.

The target in the assay is Nuclear respiratory factor 1 (Homo sapiens) (UniProt Q16656). Briefly: ATG_NRF1_CIS: Attagene CIS-FACTORIAL HepG2 Assay for human Nuclear Respiratory Factor 1 (NRF1) Orphan Gene (AID 2282987). The conditions noted are these: HepG2 NRF1 cis-element reporter, Attagene multiplex; actives raise or lower the signal. On the procedure: ATG_CIS is a cell-based, multiplexed-readout assay that uses HepG2, a human liver cell line, with measurements taken at 24 hours after chemical dosing in a 24-well plate.ATG_NRF1_CIS is one of 52 assay component(s) measured or calculated from the ATG_CIS assay. It is designed to make measurements of mRNA induction, a form of inducible reporter, as detected with fluorescence intensity signals by Reverse transcription polymerase chain reaction (RT-PCR) and Capillary electrophoresis technology.Data from the assay component ATG_NRF1_CIS was analyzed into 1 assay endpoint. This assay endpoint, ATG_NRF1_CIS, was analyzed with bidirectional fitting relative to DMSO as the negative control and baseline of activity. Using a type of inducible reporter, measures of mRNA for gain or loss-of-signal activity can be used to understand the reporter gene at the transcription factor-level as they relate to the gene NRF1. Furthermore, this assay endpoint can be referred to as a primary readout, because this assay has produced multiple assay endpoints where this one serves a reporter gene function. To generalize the intended target to other relatable targets, this assay endpoint is annotated to the dna binding intended target family, where the subfamily is nuclear respiratory factors.
Sequence of Nuclear respiratory factor 1 (Homo sapiens) (Q16656 whole entry, looked up): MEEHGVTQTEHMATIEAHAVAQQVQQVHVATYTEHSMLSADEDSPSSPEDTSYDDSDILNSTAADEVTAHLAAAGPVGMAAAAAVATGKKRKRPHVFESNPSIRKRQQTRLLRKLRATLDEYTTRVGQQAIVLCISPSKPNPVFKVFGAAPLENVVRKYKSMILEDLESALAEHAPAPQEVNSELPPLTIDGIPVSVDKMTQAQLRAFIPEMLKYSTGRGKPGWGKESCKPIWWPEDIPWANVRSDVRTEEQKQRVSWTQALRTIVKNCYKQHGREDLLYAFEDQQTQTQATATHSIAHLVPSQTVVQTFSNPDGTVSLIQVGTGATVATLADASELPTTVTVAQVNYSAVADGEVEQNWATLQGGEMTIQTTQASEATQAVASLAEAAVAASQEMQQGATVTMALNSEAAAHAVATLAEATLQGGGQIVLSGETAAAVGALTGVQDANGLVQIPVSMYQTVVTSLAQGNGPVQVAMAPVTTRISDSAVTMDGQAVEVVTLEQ
Human liver HepG2 cells are transiently transfected with multiple reporter transcription units (MRTUs) in 6-well plates using FuGene 6 reagent (Roche; 3 ml FuGene/1 mg DNA). The MRTU constructs are regulated by a cis-regulating element (promoter). […] A major difference between the CIS and TRANS system is that in CIS activities of endogenous TFs are measured, whereas the TRANS assay evaluates changes in activities of exogenous, chimeric NR-Gal4 proteins. […] At the end of 24 hour incubation, total RNA was isolated using TriZol reagent (Invitrogen). The isolated RNA is then reverse-transcribed using oligo(dT) primer and Mo-MLV reverse transcriptase (Invitrogen) with DNAse I (Ambion) treatment for 30 min. The one-tenth of the produced cDNA was amplified by PCR using Taq DNA polymerase (Invitrogen) and two reporter sequence-specific primers. The PCR products were fluorescently labeled by primer extension with 6-arboxyfluorescein (6-FAM) 5'-labeled reporter sequence-specific primer (2 min at 95 C, 20 s at 68 C and 10 min at 72 C) and these products were digested with 5U of HpaI (New England Biolabs) for 2h at 37 C. The fragments were purified using Qiaquick PCR columns (Qiagen), analyzed on an ABI 3130xL genetic analyzer (Applied Biosystems) with peak positions identified by using a set of X-rhodamine (ROX)-labeled MapMarker1000 molecular weight standards (BioVentures). The raw capillary electrophoresis data was processed using Attagraph software (Attagene).
With `CC(C)(C)c1n[nH]c(=S)n(N)c1=O`, the compound was classed as inactive.

Turning to `C=C[Si](OCC)(OCC)OCC`, the call was inactive.

Turning to `C=C(C)C(=O)O`, the compound was called inactive. Take `CCc1ccc(C=O)cc1`: the compound was classed as inactive.

Consider `CC(C)(Oc1ccc(CCNC(=O)c2ccc(Cl)cc2)cc1)C(=O)O`, for which the compound was classed as inactive. As to `CN(C)C(=N)N=C(N)N`, the compound was called inactive. Consider `O=C1CCc2ccccc2O1`, for which the compound was classed as inactive. The same measure, in the same setting: next, `CCCCCCCCC`: “inactive”; `CC(=O)Nc1ccc(CC(=O)O)cc1`: “inactive”.

As to `COC(=O)Cc1cccc2ccccc12`, the compound was called inactive. Consider `CC(C)C[C@H]1C(=O)N2CCC[C@H]2[C@]2(O)O[C@](NC(=O)[C@@H]3C=C4c5cccc6[nH]c(Br)c(c56)C[C@H]4N(C)C3)(C(C)C)C(=O)N12`, for which the AC50 was 3.24 µM (active).

On to `CC(C)c1cccc(O)c1`, for which the result was inactive.

On to `OC1OC[C@@H](O)[C@H](O)[C@H]1O` (stereo not given in full), for which the compound was classed as inactive.

Turning to `ClCCCl`, the outcome was inactive. On to `CCCCNC(=O)NS(=O)(=O)c1ccc(N)cc1`, for which the result was inactive. For the compound `CC(=O)C=CC1=C(C)CCCC1(C)C`, the result was inactive. On to `CC1CCC(C(C)CS)CC1S` (stereo not given), for which the compound was called inactive. As to `Cc1ccc(Nc2ccc(O)c3c2C(=O)c2ccccc2C3=O)cc1`, the result was inactive.

Consider `OCc1cccnc1`, for which the compound was classed as inactive. As to `C[C@H]1C[C@@H]2[C@H]([C@@H](O)C[C@@]3(C)[C@H]2CC[C@]3(O)C(=O)CO)[C@@]2(C)C=CC(=O)C=C12`, the outcome was inactive. As for `Cc1ccc(C=O)s1`, the result was inactive.

In the case of `O=[N+]([O-])c1ccc(C=Cc2ccc([N+](=O)[O-])cc2S(=O)(=O)O)c(S(=O)(=O)O)c1`, the result was inactive. `CCOC(=O)c1ccccc1OC`: the compound was called inactive.

For the compound `CCCCCCCCCCCCCCCCCC(=O)OCC(CC)CCCC` (stereo not given), the call was inactive. With `O=C(O)c1ccc([N+](=O)[O-])cc1`, the compound was called inactive.

In the case of `O=C(O)Cc1cccc2ccccc12`, the compound was classed as inactive. With `Cc1ccc2ccccc2n1`, the compound was called inactive. On the same count and under the same terms, in the case of `CCCC(=O)C(C)=O` it was “inactive”; in that of `Sc1nc(S)nc(S)n1`, “inactive”; in that of `OC1C(O)C(O)C(O)C(O)C1O` (stereo not given), “inactive”. Turning to `CC[Si](OC(C)=O)(OC(C)=O)OC(C)=O`, the compound was classed as inactive.

Regarding `C=C(C)C(=O)O[C@H]1C[C@@H]2CC[C@@]1(C)C2(C)C`, the compound was classed as inactive. On to `CC(CCO)CCc1ccccc1` (stereo not given), for which the call was inactive. With `CCCCCCCCCCCCCCCC(=O)O`, the call was inactive. The same measure, in the same setting: in the case of `Cc1cccc(C)c1[N+](=O)[O-]` it was “inactive”.

As for `CC(C)c1ccc(C(C)C)cc1`, the compound was called inactive. The same measure, in the same setting: next, `N#Cc1ccc(CC(=NNC(=O)Nc2ccc(OC(F)(F)F)cc2)c2cccc(C(F)(F)F)c2)cc1`: “inactive”. `C=C(C)C(=O)OCc1ccccc1`: the call was inactive. Regarding `C=CC(C)(O)CCC=C(C)CCC=C(C)C` (stereo not given), the AC50 was 164 µM (active).

As for `CO[Si](C)(OC)c1ccccc1`, the compound was classed as inactive.

By AC50 is commonly meant the midpoint of the concentration-response curve, whichever way the signal moves.

(Values after PubChem BioAssay (EPA / NIEHS).)
